Screening data (PubChem)
Pf growth 48h – P. falciparum growth inhibition at 48 hours (one generation); Potency, µM (series often up to 28.7 µM), inactives show top-dose activity change, negative = inhibition, usual class: inhibitors; actives 5.9% (n = 310,000); P. falciparum luciferase growth in erythrocytes, 48 h; further: potency means the concentration at half of the fitted maximal effect; on the % scale 0 is the no-effect control and ±100 the full control effect
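Luciferase-expressing P. falciparum in infected erythrocytes (2% hematocrit, 0.1% parasitemia final) in RPMI 1640/0.5% Albumax were exposed to compound for 48 hours at 37 C, 5% CO2; growth read as luminescence.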
Sm TGR inh – blocks Schistosoma mansoni thioredoxin glutathione reductase. Q962Y6. purified TGR, DTNB reduction, TNB absorbance 405 nm. Potency, µM (doses to about 114 µM), for the others: top-dose activity change, negative = inhibition, usual class: inhibitors. actives 3% (n = 360,000). AID 485364; further: potency means the concentration at half of the fitted maximal effect; on the % scale 0 is the no-effect control and ±100 the full control effect; nearly all actives have a fitted effect of over 60% in size
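TGR 20 nM + NADPH 100 uM (dispensed conc.), cpd preinc 15 min RT; start with NADPH (500 uM addition) then DTNB (15 mM addition). Kinetic TNB absorbance, 405 nm filter. Four-parameter Hill fit across titration.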
Pf growth 96h – P. falciparum growth inhibition at 96 hours; P. falciparum luciferase reporter growth, 96 h; Potency, µM (doses to about 28.7 µM), inactives show top-dose activity change, negative = inhibition, actives largely listed as inhibitors; actives 6.9% (n = 320,000); further: potency means the concentration at half of the fitted maximal effect; on the % scale 0 is the no-effect control and ±100 the full control effect
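Delayed-death screen, second-generation endpoint: infected erythrocytes, 2% hematocrit, 0.05% parasitemia final; 96 hours at 37 C, 5% CO2; luciferase detection reagent; luminescence decrease equals reduced growth.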
HCMV inh – human cytomegalovirus inhibition; HFF cells, HCMV-luciferase reporter, 72 h; active compounds read low; activity change, negative = inhibition, % at 57.5 µM; actives 4.5% (n = 410,000); AID 1259415; in the data active means activity change below about -60%; inconclusive means no clear call, values can overlap the other calls; inactive means above about -39%; further: on the % scale 0 is the no-effect control and ±100 the full control effect
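Screen run at 2 compound doses on HFFs infected with reporter HCMV, MOI 1 PFU/cell. Luciferase activity from cell lysates at 72 h post infection gave inhibition relative to buffer-only and Salinomycin wells.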
HCV inhibitor – HCV inhibition; actives 3.4% (n = 340,000); AID 651820; Huh7.5.1 HCVcc-Cre infection, luciferase reporter, 44 h; Potency, µM (doses to about 41.8 µM), inactives show top-dose activity change, negative = inhibition, actives largely listed as inhibitors; further: potency means the concentration at half of the fitted maximal effect; on the % scale 0 is the no-effect control and ±100 the full control effect
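Cells (1,000/well) were plated 4 h before compound, then infected with HCVcc-Cre virus (~0.5 moi). After 44 h further culture, infection was read as luciferase luminescence following a 15 min substrate incubation at room temperature.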
SARS PLpro yeast – inhibitors of SARS-CoV papain-like protease in yeast; S. cerevisiae expressing SARS-CoV PLpro, growth rescue; Potency, µM (series often up to 32.9 µM), for the others: at the top dose activity, positive = growth rescue, most hits filed as activators; actives 0.19% (n = 330,000); AID 485353; calls by dose curve; further: potency means the concentration at half of the fitted maximal effect; 0% is about no effect; nearly all actives have a fitted effect of over 55% in size
An asterisk follows results filed as active; u = inconclusive; x = not tested or not shown; ! = a repeat was not active; [ ] = dose if it differs, or a comment. Compounds with a hit are over-represented: about 15% of the library has one in this group of screens. Unless noted, the call rests on the fitted dose curve; in most records, active means well fitted curve in the direction sought with a large enough effect; inconclusive means small, poorly fitted or top-dose-only effect, or another doubt; inactive means no such curve, though single readings can be large; an effect the other way counts as inactive or inconclusive.

SMILES	Pf growth 48h	Sm TGR inh	Pf growth 96h	HCMV inh	HCV inhibitor	SARS PLpro yeast
O=C(N/N=C/c1ccc(-c2cccc([N+](=O)[O-])c2)o1)c1ccc([N+](=O)[O-])cc1	u	3.9%	13.3%	u	10µM*	-5.0%
Cc1nn2c(NCCN3CCOCC3)c3c(nc2c1-c1ccccc1)CCCC3	u	3.6%	13.1µM*	u	u	0.2%
CCN(CC)S(=O)(=O)c1ccc(C(=O)Nc2nnc(COC)o2)cc1	3.3%	5.4%	0.0%	-63.5*	17.8%	1.2%
N#CC(CC(=O)c1ccc(F)cc1)c1ccc2c(c1)OCO2 (stereo not drawn)	17.3%	1.2%	5.6%	-4.4	2.6%	0.1%
CCOC(=O)c1c(-c2ccccc2)oc2ccc(OC(C)=O)cc12	6.4%	-17.4%	34.5%	7.6	11.2µM*	-16.2%
O=C(CC(Nc1ccc(F)cc1)C(=O)OCC(=O)c1cccs1)c1ccccc1 (stereo not drawn)	70.1%	8.91µM*	0.0%	47.3	6.2%	-20.1%
CSc1ccccc1-c1nc(-c2ccncc2)no1	x	-11.4%	-26.1%	104.5	-58.1%	-1.9%
Cc1ccc(-c2nc(CS(=O)CC(=O)NCCN(CC(C)C)CC(C)C)c(C)o2)cc1 (stereo not drawn)	7.5%	u	10.9%	8.8	11.2µM*!	19.3%
COc1ccccc1N1C(=O)S/C(=C\c2cc(C)n(C)c2C)C1=O	78.8%	u	37.9%	22.6	u	0.3%
CCOC(=O)C1CCCN(c2ncnc3c2cnn3-c2ccc(C)c(Cl)c2)C1 (stereo not drawn)	x	6.2%	x	-0.5	x	x
CC1Cc2cc(S(=O)(=O)N3CCC(C(=O)NCc4ccco4)CC3)ccc2N1C(=O)C1CCC1 (stereo not drawn)	9.28µM*	-23.7%	u	u	u	11.4%
Cc1[nH]c2ccc(O)cc2c1CCN	-23.2%	39.8µM*	25.8%	-5.2	10.0%	x
O=C(N/N=C/c1ccoc1)c1ccccc1Br	0.7%	-18.2%	-6.9%	29.4	0.3%	u
CCOc1ccccc1NC(=O)COC(=O)c1c(CC)noc1C	3.2%	-0.6%	17.5%	0.2	u	0.9%
Cc1ccc([N+](=O)[O-])cc1NC(=O)c1ccc2c(c1)OCO2	25.2%	x	4.0%	6.9	-7.0%	0.5%
CC(NC(=O)CSc1ncn[nH]1)c1ccc(Cl)cc1Cl (stereo not drawn)	-3.7%	-22.6%	-2.0%	-60.9*	18.0%	-2.0%
CC(C)c1ccc(C2(O)C(=O)Nc3cc(Br)ccc32)c(O)c1 (stereo not drawn)	13.1µM*	1.7%	13.1µM*	25.5	-4.3%	1.8%
N#C/C(=C/c1ccco1)C(N)=S	u	-0.9%	u	-4.2	8.0%	-0.5%
Nc1ncnc2c1ncn2-c1ccccc1Cl	x	x	x	11.9	15.5%	x
O=c1[nH]c(NCc2ccccc2)nc2c1CCCC2	13.1µM*	22.2%	8.28µM*	-32.5	3.8%	-8.1%
CCOC(=O)c1cnc2c(C)cc(C)cc2c1NCCCN1CCOCC1	u	-3.9%	4.2%	-61.8*	-29.6%	-8.2%
CC(O)(c1ccc(Cl)cc1)C(c1ccccc1)c1ccccn1 (stereo not drawn)	x	x	x	12.5	-8.4%	x
COc1ccc(O)c(CN2CC3CCC(CC3)C2)c1	x	x	x	2.2	-12.2%	x
CCCc1cc(N2CCOCC2)n2ncc(-c3ccccc3)c2n1	29.0%	0.9%	37.8%	-61.8*	u	1.1%
COc1ccc(CN(C)CC(=O)Nc2ccccc2C(=O)NC2CC2)cc1	u	-9.6%	-24.7%	2.4	15.5%	-2.2%
SMILES	Pf growth 48h	Sm TGR inh	Pf growth 96h	HCMV inh	HCV inhibitor	SARS PLpro yeast
COc1ccc(-c2c(C(=O)c3ccccc3)[nH]c(N)c2C(=O)NCc2ccccc2)cc1OC	x	x	x	-13.8	x	x
COCC(=O)Nc1nc2ccccc2s1	46.9%	2.3%	31.6%	151.2	-11.0%	x
c1ccc(CNc2nnnn2-c2ccccc2)cc1	-28.1%	0.0%	u	-71.8*	-1.0%	-10.7%
N#Cc1nc(-c2ccc(OCc3ccccc3)cc2)oc1NCc1cccnc1	u	6.5%	u	u	u	4.2%
COc1ccccc1OCCNC(=O)CN(c1cccc(C)c1)S(=O)(=O)c1ccccc1	14.7µM*	-3.9%	-23.5%	3.0	-24.5%	6.4%
Cc1ccc(N(CC(=O)NCC2CCCO2)S(=O)(=O)c2ccccc2)c(C)c1 (stereo not drawn)	13.6%	-1.7%	31.8%	u	26.0%	-0.6%
OC(c1cc(-c2ccc(Cl)cc2)nc2ccccc12)C1CCCCN1 (stereo not drawn)	0.037µM*	1.1%	0.0522µM*	4.1	u	0.9%
Cc1ccc(NC(=O)c2cc(S(=O)(=O)N3CCOCC3)cs2)cc1	u	7.4%	33.7%	4.2	u	4.3%
CC(=O)Oc1ccccc1/C=C/c1ccc2ccccc2[n+]1C	u	0.0%	191.8%	43.9	u	-5.3%
Cc1cccc(-c2nc(NCCCN3CCOCC3)c3ccccc3n2)c1	x	3.7%	2.94µM*	80.6	u	-8.1%
Cc1cccc(CS(=O)(=O)c2nnc([C@H](Cc3ccccc3)NC(=O)OC(C)(C)C)o2)c1	x	1.78µM*	-22.9%	x	u	-31.1%
c1ccc2c(NCCc3c[nH]c4ccccc34)c3ccccc3nc2c1	0.586µM*	-7.3%	3.29µM*	u	14.1µM*	-0.2%
COc1cccc(CNc2nc3cc(-c4ccccc4)sc3c(=O)n2C)c1	x	x	x	-65.0*	x	x
O=c1oc2c3c4c(cc2c2c1CCC2)OCCN4CCC3	-4.1%	-15.3%	x	-67.8*	u	-17.7%
O=C(COC(=O)c1c2c(nc3ccccc13)CCN(Cc1ccccc1)C2)Nc1c(F)cccc1F	0.0%	4.1%	10.4µM*	-96.3*	u	-0.2%
CC(C)Cn1nc(NC(=O)c2ccco2)c2cc3ccccc3nc21	-15.8%	50.1µM*	u	-16.5	u	-1.6%
Cc1ccc(CNC(=O)c2ccc(Cl)c(S(N)(=O)=O)c2)n1C	-16.8%	u	-24.3%	-23.6	6.4%	-0.2%
O=C1c2cccc(OCC(=O)N3N=C(c4cccs4)CC3c3ccc(F)cc3)c2CCN1Cc1cccnc1 (stereo not drawn)	1.47µM*	-13.6%	u	u	u	2.1%
NC(=S)Nc1nc2ccccc2s1	u	-1.6%	u	-108.4*	14.3%	-0.1%
CCN(CC(=O)Nc1cc(Cl)ccc1C)C(=O)Cc1sc(C)nc1-c1ccc(F)cc1	u	-10.5%	4.65µM*	-20.9	-29.1%[8.37 µM]	-5.5%
